# Results published in PubChem BioAssay (NCI).
# Compounds without any hit were thinned out: in the full panel of roughly 79,000, 15% have a hit. Values without a mark were called inactive. Activity calls are given as the source filed them. Rule as the data show it: active = growth inhibition above about 70%; inactive = the rest.
# Assays:
# [1] = NCI Yeast Anticancer Drug Screen. Data for the rad52 strain (AID 147);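 also: 0% = growth of vehicle-treated control cultures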; conditions: S. cerevisiae rad52 mutant growth inhibition, hits give high values
# Procedure, shortened: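 Yeast strain carrying a DNA damage repair alteration was exposed to test compounds. Growth inhibition was measured relative to vehicle-treated controls.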
# [2] = NCI Yeast Anticancer Drug Screen. Data for the wt1 strain (AID 149);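 also: 0% = growth of vehicle-treated wt1 cultures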; conditions: S. cerevisiae wt1 strain (SPY 50644) growth inhibition, hits give high values
# Procedure, shortened: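 Readout: yeast growth inhibition, normalised to vehicle controls, in the wt1 strain exposed to test compounds.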
# [3] = NCI Yeast Anticancer Drug Screen. Data for the rad50EPP+ strain (AID 151);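 also: 0% = growth of vehicle-treated control cultures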; conditions: S. cerevisiae rad50 mutant strain, hits give high values
# Procedure, shortened: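 Yeast strain carrying rad50 alteration (rad50EPP+) exposed to compounds; growth inhibition measured relative to vehicle-treated controls.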
# [4] = NCI Yeast Anticancer Drug Screen. Data for the mgt1 strain (AID 153); conditions: S. cerevisiae mgt1 mutant growth inhibition, hits give high values
# Procedure, shortened: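 Yeast mgt1 strain (DNA repair/cell-cycle alteration panel) exposed to compounds; growth inhibition measured relative to vehicle-treated controls.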
# [5] = NCI Yeast Anticancer Drug Screen. Data for the rad50 strain (AID 155);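 also: 0% = growth of vehicle-only cultures of the same strain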; conditions: S. cerevisiae rad50 strain growth inhibition, hits give high values
# Procedure, shortened: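 Compounds were tested on a yeast strain with an engineered DNA damage repair alteration; the reported value is growth inhibition normalised to vehicle treatment.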
# [6] = NCI Yeast Anticancer Drug Screen. Data for the mec2-1 strain (AID 157); conditions: S. cerevisiae mec2-1 strain, hits give high values
# Procedure, shortened: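 mec2-1 yeast strain, carrying an alteration in DNA damage repair or cell cycle control, was exposed to compounds; growth inhibition was measured relative to vehicle-treated controls.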
# [7] = NCI Yeast Anticancer Drug Screen. Data for the rad14 strain (AID 159);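 also: 0% = growth of vehicle-treated control cultures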; conditions: S. cerevisiae rad14 strain growth inhibition, hits give high values
# Procedure, shortened: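 Compound-treated yeast with a defined DNA-repair lesion; growth inhibition normalised to vehicle-treated cultures.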
# [8] = NCI Yeast Anticancer Drug Screen. Data for the sgs1 mgt1 strain (AID 161);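 also: 0% = growth of cultures given vehicle only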; conditions: S. cerevisiae sgs1 mgt1 strain, hits give high values
# Procedure, shortened: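 Yeast cells carrying a defined DNA-repair defect were exposed to test compounds. Growth inhibition was measured relative to vehicle-treated controls.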
# [9] = NCI Yeast Anticancer Drug Screen. Data for the cln2 rad14 strain (AID 165);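 also: 0% = growth equal to vehicle treated cultures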; conditions: S. cerevisiae cln2 rad14 strain, hits give high values
# Procedure, shortened: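 Yeast carrying cln2 and rad14 alterations (cell cycle control and DNA damage repair) were exposed to compounds. Growth inhibition was measured against vehicle-treated controls.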
# [10] = NCI Yeast Anticancer Drug Screen. Data for the bub3 strain (AID 167); conditions: S. cerevisiae bub3 mutant strain, hits give high values
# Procedure, shortened: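 Growth of a checkpoint-deficient yeast mutant is measured after compound exposure. Values represent inhibition relative to vehicle.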
# [11] = NCI Yeast Anticancer Drug Screen. Data for the wt2 strain (AID 169);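 also: 0% = growth of vehicle-treated yeast cultures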; conditions: S. cerevisiae wt2 strain growth inhibition, hits give high values
# Procedure, shortened: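 Yeast cells were exposed to test compounds, and growth inhibition was measured relative to vehicle-treated controls.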
# [12] = NCI Yeast Anticancer Drug Screen. Data for the mlh1 strain (AID 171);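 also: 0% = growth of vehicle-treated control cultures of the same strain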; conditions: S. cerevisiae mlh1 strain growth inhibition, hits give high values
# Procedure, shortened: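 Yeast carrying a defined genetic alteration in DNA damage repair or cell cycle control were exposed to test compounds. Growth inhibition was measured relative to vehicle-treated controls.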
# [13] = NCI Yeast Anticancer Drug Screen. Data for the sgs1 strain (AID 173);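 also: 0% = growth of vehicle-only control cultures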; conditions: S. cerevisiae sgs1 mutant, hits give high values
# Procedure, shortened: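 Yeast mutant strains carrying defined defects in DNA damage repair or cell cycle control were exposed to test compounds. Growth inhibition was scored against vehicle-treated controls.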
# [14] = NCI Yeast Anticancer Drug Screen. Data for the mlh1 rad18 strain (AID 175); conditions: S. cerevisiae mlh1 rad18 strain growth inhibition, hits give high values
# Procedure, shortened: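 Growth inhibition of the yeast strain was measured after compound exposure and expressed relative to vehicle-treated controls. The strain carries defined defects in DNA damage repair.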
# [15] = NCI Yeast Anticancer Drug Screen. Data for the rad18 strain (AID 177); conditions: S. cerevisiae rad18 mutant growth inhibition, hits give high values
# Procedure, shortened: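 Yeast carrying a defined DNA damage repair alteration were exposed to compounds. Growth inhibition was expressed relative to vehicle-treated controls.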
# [16] = NCI Yeast Anticancer Drug Screen. Data for the CLN2oe strain (AID 163);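 also: 0% = growth of vehicle-only control cultures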; conditions: S. cerevisiae CLN2oe strain, hits give high values
# Procedure, shortened: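 Yeast cells carrying a defined cell-cycle control alteration were exposed to test compounds. Growth inhibition was scored against vehicle-treated control cultures.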
# [17] = at 5.0 µM (retest, dose inferred, filed as 0.5)
# [18] = at 50.0 µM (retest, dose inferred, filed as 5.0)
structure (smiles),measurement,setting,value
CCOP(=O)(OCC)/C(C#N)=C/c1cccc(Oc2ccccc2)c1,growth inhibition,[1]; at 1.2 µM,-17%
same,growth inhibition,[1]; at 3.7 µM,-14%
same,growth inhibition,[1]; at 11.0 µM,60%
same,growth inhibition,[1]; at 33.0 µM,95% (active)
same,growth inhibition,[1]; at 100.0 µM,96% (active)
same,growth inhibition,[2]; at 1.2 µM,-13%
same,growth inhibition,[2]; at 3.7 µM,-26%
same,growth inhibition,[2]; at 11.0 µM,56%
same,growth inhibition,[2]; at 33.0 µM,96% (active)
same,growth inhibition,[2]; at 100.0 µM,97% (active)
same,growth inhibition,[3]; at 1.2 µM,0%
same,growth inhibition,[3]; at 3.7 µM,-7%
same,growth inhibition,[3]; at 11.0 µM,7%
same,growth inhibition,[3]; at 33.0 µM,7%
same,growth inhibition,[3]; at 100.0 µM,62%
same,growth inhibition,[4]; at 1.2 µM,-32%
same,growth inhibition,[4]; at 3.7 µM,-40%
same,growth inhibition,[4]; at 11.0 µM,28%
same,growth inhibition,[4]; at 33.0 µM,95% (active)
same,growth inhibition,[4]; at 100.0 µM,96% (active)
same,growth inhibition,[5]; at 1.2 µM,-30%
same,growth inhibition,[5]; at 3.7 µM,-30%
same,growth inhibition,[5]; [17],2%
same,growth inhibition,[5]; at 11.0 µM,42%
same,growth inhibition,[5]; at 33.0 µM,96% (active)
same,growth inhibition,[5]; [18],96% (active)
same,growth inhibition,[5]; at 50.0 µM,90.2% (active)
same,growth inhibition,[5]; at 100.0 µM,96% (active)
same,growth inhibition,[6]; at 1.2 µM,-8%
same,growth inhibition,[6]; at 3.7 µM,1%
same,growth inhibition,[6]; [17],-7%
same,growth inhibition,[6]; at 11.0 µM,45%
same,growth inhibition,[6]; at 33.0 µM,97% (active)
same,growth inhibition,[6]; [18],98% (active)
same,growth inhibition,[6]; at 50.0 µM,93.5% (active)
same,growth inhibition,[6]; at 100.0 µM,98% (active)
same,growth inhibition,[7]; at 1.2 µM,-40%
same,growth inhibition,[7]; at 3.7 µM,-39%
same,growth inhibition,[7]; at 11.0 µM,35%
same,growth inhibition,[7]; at 33.0 µM,94% (active)
same,growth inhibition,[7]; at 100.0 µM,96% (active)
same,growth inhibition,[8]; [17],1%
same,growth inhibition,[8]; [18],96% (active)
same,growth inhibition,[8]; at 50.0 µM,91.2% (active)
same,growth inhibition,[9]; [17],-4%
same,growth inhibition,[9]; [18],97% (active)
same,growth inhibition,[9]; at 50.0 µM,90.5% (active)
same,growth inhibition,[10]; at 1.2 µM,-11%
same,growth inhibition,[10]; at 3.7 µM,-19%
same,growth inhibition,[10]; [17],22%
same,growth inhibition,[10]; at 11.0 µM,41%
same,growth inhibition,[10]; at 33.0 µM,97% (active)
same,growth inhibition,[10]; [18],95% (active)
same,growth inhibition,[10]; at 50.0 µM,90.3% (active)
same,growth inhibition,[10]; at 100.0 µM,97% (active)
same,growth inhibition,[11]; at 1.2 µM,1%
same,growth inhibition,[11]; at 3.7 µM,1%
same,growth inhibition,[11]; at 11.0 µM,38%
same,growth inhibition,[11]; at 33.0 µM,96% (active)
same,growth inhibition,[11]; at 100.0 µM,97% (active)
same,growth inhibition,[12]; at 1.2 µM,-2%
same,growth inhibition,[12]; at 3.7 µM,9%
same,growth inhibition,[12]; at 11.0 µM,48%
same,growth inhibition,[12]; at 33.0 µM,96% (active)
same,growth inhibition,[12]; at 100.0 µM,97% (active)
same,growth inhibition,[13]; at 1.2 µM,10%
same,growth inhibition,[13]; at 3.7 µM,3%
same,growth inhibition,[13]; at 11.0 µM,44%
same,growth inhibition,[13]; at 33.0 µM,97% (active)
same,growth inhibition,[13]; at 100.0 µM,98% (active)
same,growth inhibition,[14]; [17],-8%
same,growth inhibition,[14]; [18],-3%
same,growth inhibition,[14]; at 50.0 µM,88.8% (active)
same,growth inhibition,[15]; at 1.2 µM,-6%
same,growth inhibition,[15]; at 3.7 µM,-16%
same,growth inhibition,[15]; at 11.0 µM,53%
same,growth inhibition,[15]; at 33.0 µM,97% (active)
same,growth inhibition,[15]; at 100.0 µM,97% (active)
Cc1ccc(Nc2n[nH]c(=S)s2)c(C)c1,growth inhibition,[1]; at 1.2 µM,-42%
same,growth inhibition,[1]; at 3.7 µM,-28%
same,growth inhibition,[1]; at 11.0 µM,-33%
same,growth inhibition,[1]; at 33.0 µM,2%
same,growth inhibition,[1]; at 100.0 µM,89% (active)
same,growth inhibition,[2]; at 1.2 µM,-16%
same,growth inhibition,[2]; at 3.7 µM,-3%
same,growth inhibition,[2]; at 11.0 µM,-10%
same,growth inhibition,[2]; at 33.0 µM,18%
same,growth inhibition,[2]; at 100.0 µM,90% (active)
same,growth inhibition,[3]; at 1.2 µM,-45%
same,growth inhibition,[3]; at 3.7 µM,-33%
same,growth inhibition,[3]; at 11.0 µM,23%
same,growth inhibition,[3]; at 33.0 µM,56%
same,growth inhibition,[3]; at 100.0 µM,51%
same,growth inhibition,[4]; at 1.2 µM,-52%
same,growth inhibition,[4]; at 3.7 µM,-56%
same,growth inhibition,[4]; at 11.0 µM,-21%
same,growth inhibition,[4]; at 33.0 µM,58%
same,growth inhibition,[4]; at 100.0 µM,85% (active)
same,growth inhibition,[5]; at 1.2 µM,-11%
same,growth inhibition,[5]; at 3.7 µM,-15%
same,growth inhibition,[5]; [17],21%
same,growth inhibition,[5]; at 11.0 µM,0%
same,growth inhibition,[5]; at 33.0 µM,15%
same,growth inhibition,[5]; [18],18%
same,growth inhibition,[5]; at 50.0 µM,56.3%
same,growth inhibition,[5]; at 100.0 µM,90% (active)
same,growth inhibition,[6]; at 1.2 µM,-44%
same,growth inhibition,[6]; at 3.7 µM,-45%
same,growth inhibition,[6]; [17],-11%
same,growth inhibition,[6]; at 11.0 µM,-18%
same,growth inhibition,[6]; at 33.0 µM,-3%
same,growth inhibition,[6]; [18],8%
same,growth inhibition,[6]; at 50.0 µM,14.8%
same,growth inhibition,[6]; at 100.0 µM,83% (active)
same,growth inhibition,[7]; at 1.2 µM,-45%
same,growth inhibition,[7]; at 3.7 µM,-33%
same,growth inhibition,[7]; at 11.0 µM,-41%
same,growth inhibition,[7]; at 33.0 µM,37%
same,growth inhibition,[7]; at 100.0 µM,91% (active)
same,growth inhibition,[8]; [17],-6%
same,growth inhibition,[8]; [18],44%
same,growth inhibition,[8]; at 50.0 µM,70.5% (active)
same,growth inhibition,[16]; at 1.2 µM,4%
same,growth inhibition,[16]; at 3.7 µM,0%
same,growth inhibition,[16]; at 11.0 µM,-10%
same,growth inhibition,[16]; at 33.0 µM,13%
same,growth inhibition,[16]; at 100.0 µM,76% (active)
same,growth inhibition,[10]; at 1.2 µM,3%
same,growth inhibition,[10]; at 3.7 µM,10%
same,growth inhibition,[10]; [17],3%
same,growth inhibition,[10]; at 11.0 µM,30%
same,growth inhibition,[10]; at 33.0 µM,17%
same,growth inhibition,[10]; [18],71% (active)
same,growth inhibition,[10]; at 50.0 µM,52.5%
same,growth inhibition,[10]; at 100.0 µM,84% (active)
same,growth inhibition,[11]; at 1.2 µM,-38%
same,growth inhibition,[11]; at 3.7 µM,-34%
same,growth inhibition,[11]; at 11.0 µM,-10%
same,growth inhibition,[11]; at 33.0 µM,62%
same,growth inhibition,[11]; at 100.0 µM,91% (active)
same,growth inhibition,[13]; at 1.2 µM,-29%
same,growth inhibition,[13]; at 3.7 µM,-28%
same,growth inhibition,[13]; at 11.0 µM,9%
same,growth inhibition,[13]; at 33.0 µM,51%
same,growth inhibition,[13]; at 100.0 µM,93% (active)
same,growth inhibition,[14]; [17],1%
same,growth inhibition,[14]; [18],19%
same,growth inhibition,[14]; at 50.0 µM,24.4%
same,growth inhibition,[15]; at 1.2 µM,-27%
same,growth inhibition,[15]; at 3.7 µM,-25%
same,growth inhibition,[15]; at 11.0 µM,-13%
same,growth inhibition,[15]; at 33.0 µM,39%
same,growth inhibition,[15]; at 100.0 µM,93% (active)
